Assay outcomes (PubChem)
eIF4E-4G inh: eIF4E–eIF4G protein interaction inhibitors, primary screen, biochemical, uHTS, TR-FRET, eIF4GI fragment | AID 782, 2007 | 0.37% of 220,000 active | inhibition, % at 21.7 µM | TR-FRET eIF4E-eIF4GI(517-606) binding, 2 h | Eukaryotic translation initiation factor 4E (Mus musculus) + Eukaryotic translation …;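 active = inhibition above about 30%, limit read from the data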
Target sequence (P63073 whole entry, looked up, the tested form may be a part): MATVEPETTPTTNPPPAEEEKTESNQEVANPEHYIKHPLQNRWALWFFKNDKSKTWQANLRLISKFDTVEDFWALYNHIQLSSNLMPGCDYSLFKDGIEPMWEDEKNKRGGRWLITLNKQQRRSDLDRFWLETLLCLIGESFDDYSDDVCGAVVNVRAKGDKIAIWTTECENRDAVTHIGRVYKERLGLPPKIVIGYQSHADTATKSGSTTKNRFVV
Target sequence (Q04637 whole entry, looked up, the tested form may be a part): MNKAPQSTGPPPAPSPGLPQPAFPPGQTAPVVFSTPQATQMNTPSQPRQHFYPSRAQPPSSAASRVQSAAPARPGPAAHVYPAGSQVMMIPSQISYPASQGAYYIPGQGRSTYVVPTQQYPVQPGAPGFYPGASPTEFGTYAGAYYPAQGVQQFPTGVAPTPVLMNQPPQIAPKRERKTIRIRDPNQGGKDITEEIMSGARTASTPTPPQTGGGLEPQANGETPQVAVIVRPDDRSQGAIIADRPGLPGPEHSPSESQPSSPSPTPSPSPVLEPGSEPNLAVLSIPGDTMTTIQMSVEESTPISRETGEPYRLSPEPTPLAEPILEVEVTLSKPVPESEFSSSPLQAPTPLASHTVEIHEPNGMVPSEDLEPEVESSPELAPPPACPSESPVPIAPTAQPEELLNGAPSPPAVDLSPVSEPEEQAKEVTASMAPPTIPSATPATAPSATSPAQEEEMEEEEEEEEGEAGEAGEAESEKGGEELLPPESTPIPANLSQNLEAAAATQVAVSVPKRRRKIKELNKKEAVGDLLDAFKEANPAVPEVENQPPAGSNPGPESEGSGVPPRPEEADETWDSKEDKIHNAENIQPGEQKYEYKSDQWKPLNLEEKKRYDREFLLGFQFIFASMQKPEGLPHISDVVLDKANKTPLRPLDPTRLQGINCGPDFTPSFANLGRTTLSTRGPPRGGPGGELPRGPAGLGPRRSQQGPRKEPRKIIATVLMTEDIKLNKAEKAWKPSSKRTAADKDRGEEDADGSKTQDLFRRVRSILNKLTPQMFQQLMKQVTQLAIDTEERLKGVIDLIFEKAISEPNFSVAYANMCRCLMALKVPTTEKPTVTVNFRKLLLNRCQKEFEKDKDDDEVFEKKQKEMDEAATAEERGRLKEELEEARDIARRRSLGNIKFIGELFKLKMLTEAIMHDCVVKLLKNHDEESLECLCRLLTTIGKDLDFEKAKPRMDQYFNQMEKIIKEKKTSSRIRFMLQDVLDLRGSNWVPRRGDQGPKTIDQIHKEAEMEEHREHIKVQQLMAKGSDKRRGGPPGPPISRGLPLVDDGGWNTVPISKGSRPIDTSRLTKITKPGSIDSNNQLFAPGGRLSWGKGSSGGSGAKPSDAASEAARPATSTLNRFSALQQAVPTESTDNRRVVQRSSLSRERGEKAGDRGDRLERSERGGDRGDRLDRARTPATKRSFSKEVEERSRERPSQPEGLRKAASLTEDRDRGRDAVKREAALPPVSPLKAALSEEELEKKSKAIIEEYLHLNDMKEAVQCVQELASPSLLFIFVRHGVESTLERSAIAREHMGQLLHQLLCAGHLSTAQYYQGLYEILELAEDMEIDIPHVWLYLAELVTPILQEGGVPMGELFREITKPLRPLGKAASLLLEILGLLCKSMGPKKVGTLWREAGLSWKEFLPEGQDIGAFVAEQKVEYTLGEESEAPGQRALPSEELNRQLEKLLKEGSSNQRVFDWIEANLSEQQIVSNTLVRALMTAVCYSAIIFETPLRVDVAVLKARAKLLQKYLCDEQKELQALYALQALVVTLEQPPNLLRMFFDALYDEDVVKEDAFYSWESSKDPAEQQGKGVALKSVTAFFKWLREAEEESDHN
Ins promoter up: insulin promoter activators in MIN6 cells, imaging, high-content screening, mouse beta cells | 0.3% of 190,000 active | MIN6 insulin promoter-GFP reporter; hits give high values | AID 1625, 2009 | z-score at 5 µM;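 active = z-score above 3 at 5 µM with at least 500 cells counted in the well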
Autophagy HCS: autophagy modulators in MEF cells, primary screen, imaging, high-content, MEF GFP-LC3. MEF GFP-LC3 puncta imaging; test concentration mostly 10 µM. calls only at 10 µM (by protocol). 0.98% of 190,000 active;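 active = percentage of spot-positive cells more than 3 SD above its plate mean, without a fluorescence outlier flag or 80% toxicity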
Insulin prom inh: inhibitors of insulin promoter-driven GFP, primary screen, imaging, TRM-6 cells (human fetal islet line), eGFP reporter, cell count; reporter expression induced with tamoxifen; inhibition, % at 2 µM; 0.9% of 130,000 active;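 active = inhibition above the mean plus 3 SD, with well images judged a real hit on visual review, cut at about 60% in these data, passing the limit was not always enough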
PERK inh: block of dimerizer-induced PERK translation repression, primary screen, PERK inhibitor project, CHO PERK-DD cells, SEAP luminescence, HTS; CHO PERK-DD fusion, SEAP luminescence translation reporter; 0.17% of 220,000 active; AID 1416, 2008; inhibition, % at 5.6 µM; Eukaryotic translation initiation factor 2-alpha kinase 3 (Homo sapiens), Q9NZJ5;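 active = inhibition above the mean inhibition of all tested compounds plus 3 SD, set separately per screening campaign, cut at about 2.9% in these data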;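 also: PERK kinase domain activated by AP20187 dimerizer at 100 nM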
A number is an active result; – = inactive; ? = inconclusive; · = no result given; + = active, no number; [ ] = another dose, or the depositor's remark. Shown are actives, neighbours in structure and some others; about 2% of the full set was active somewhere.

SMILES	eIF4E-4G inh	Ins promoter up	Autophagy HCS	Insulin prom inh	PERK inh
O=C(CCc1ccccc1)n1nc(-c2ccco2)nc1SCc1ccccc1	–	–	–	·	–
CNC(=O)C1CC(=O)N/C(=N/N=C(\C)c2cccs2)S1 (centres undefined)	–	3.7	–	–	–
OCCC1CN(Cc2cnc(-c3cccc4ccccc34)nc2)CCN1C1CCCCC1 (centres undefined)	–	·	+	·	–
Cc1ccc(CC(=O)NC(C)CCc2ccccc2)cc1 (centres undefined)	–	–	–	–	–
Fc1ccc(N=c2ssnc2Cl)c(F)c1	51.4	–	–	–	–
Cc1ccc(S(=O)(=O)NC(C)(C)CSc2ncccn2)cc1	–	·	–	–	–
NC(=O)C[n+]1ccc(/C=N/O)cc1	–	–	+	–	–
Cc1ccc(C(=O)NCCn2c(N)c(C#N)c3nc4ccccc4nc32)cc1	–	4.1	–	–	–
Cc1nc(Oc2ccc(Cl)cc2)c2oc3ccccc3c2n1	–	–	–	–	–
CSc1nc(-c2ccco2)nn1C(=O)Cc1ccccc1	–	–	+	–	–
COc1cc(CNCCc2ccc(S(N)(=O)=O)cc2)ccc1OCC(=O)N1CCCCC1	–	–	–	·	–
COCCn1c(CN2CCN(C)CC2)nc2c1c(=O)n(C)c(=O)n2C	–	–	–	·	–
O=C1c2ccccc2C(O)(Cc2ccccc2)N1c1ccc2c(c1)OCO2 (centres undefined)	–	·	–	·	–
CCOC(=O)c1c(C)sc2c1N(C(=O)CCl)c1cc(Cl)ccc1S2	–	–	+	–	–
CCC(=O)Nc1ccc(S(=O)(=O)NCCc2ccccc2)cc1	–	·	–	–	–
O=S1(=O)CC2NC(=S)N(c3cccc(Br)c3)C2C1 (centres undefined)	–	·	·	·	–
CC(C)C(=O)Nc1ccc2c(c1)nc(CCN1CCN(C)CC1)n2C	–	–	–	–	3.6
COCCNC(=O)c1c(NC(=O)c2nc(SC)ncc2Cl)sc2c1CCCC2	–	–	+	·	–
CSc1ccc(OC2CCCCC2NS(=O)(=O)c2ccc(Cl)cc2)cc1 (centres undefined)	–	–	–	100	–
Cc1cccc(OCCN2C(=O)C(=O)c3cc(C)ccc32)c1	–	–	+	–	–
C/C(=N\NC(=O)Cc1cccn1C)c1ccco1	43.8	–	·	·	–
Fc1ccc(/C=N/Nc2ncnc3nc[nH]c23)cc1F	–	–	–	60	–
Cc1ccc(NC(=O)COC(=O)c2cccc3c(=O)c(C)c(-c4ccccc4)oc23)cc1	–	–	–	–	–
COc1ccc(-c2ccc([C@H]3[C@@H]4C=CCC[C@@]4(C)C(=O)N3Cc3ccccc3)c(F)c2)cc1	–	·	·	·	·
COc1ccc(C2CCCN2C(=O)Nc2ccc(Cl)cc2)cc1OC (centres undefined)	–	–	+	·	–
SMILES	eIF4E-4G inh	Ins promoter up	Autophagy HCS	Insulin prom inh	PERK inh
Cc1ccc(NCC(O)C(O)C(O)CO)cc1C (centres undefined)	–	–	–	–	–
Cc1cc(C)c2c(N)c(C(=O)c3ccc(Cl)c(Cl)c3)sc2n1	–	·	–	70	–
COc1cc(N=c2ssnc2Cl)cc(OC)c1OC	66.9	·	–	·	–
Cc1sc2ncnc(SCC(=O)N3c4ccccc4Sc4ccc(Cl)cc43)c2c1C	–	–	–	–	–
CCc1nnc(NS(=O)(=O)c2ccc(NC(=S)NC(=O)/C=C/c3ccc(C(C)C)cc3)cc2)s1	64[fluorescence artefact?]	–	–	–	–
CCN1C(=O)C(O)(C2COC(C)(C)CC2=O)c2ccccc21 (centres undefined)	–	–	–	–	–
COC(=O)[C@H](CCSC)NC(=O)Nc1cc(C)ccc1C	–	·	–	–	–
CCOC(=O)c1sc2nc3c(SCCC(=O)O)cc(C(=O)c4cc(OC)ccc4O)cn3c(=O)c2c1C	57	–	–	·	–
COc1ccc(-c2cc(C(F)(F)F)n3nc(C(=O)NCc4ccco4)cc3n2)cc1	–	–	+	·	–
CCOC(=O)CC1C(=O)NCCN1C(=O)c1cc2c(=O)n3cccc(C)c3nc2s1 (centres undefined)	–	–	–	·	–
CCOC(=O)C(C)(C)Sc1nc2c(cnn2-c2ccc(C)cc2)c(=O)[nH]1	–	·	–	100.0	–
Cc1sc2nc(CN3CCCC3)nc(N3CCN(C(=O)c4ccco4)CC3)c2c1C	–	–	+	·	–
Cc1c(Cl)cccc1-n1c(SCC(=O)NCc2ccccc2Cl)nnc1-c1ccncc1	–	–	–	–	–
COc1ccc2cc3cc(C(=O)NCCN4CCc5ccccc5C4)oc3nc2c1	–	·	–	–	–
O=C(COc1ccc(Cl)cc1)NCc1nnc(SCC(=O)Nc2ccccc2F)o1	–	–	–	–	–
CC(C)CC(c1nnnn1Cc1ccc2c(c1)OCO2)N1CCC(C(N)=O)CC1 (centres undefined)	–	–	–	·	–
Cc1cc(-n2ccnc2)n2c(nc3ccccc32)c1C#N	–	–	–	–	–
CCOC(=O)C(=O)N/N=C/c1ccc(F)cc1	–	–	·	·	–
Cc1cccc(NC(=O)C2CC(=O)n3cnnc3S2)c1 (centres undefined)	–	–	–	–	–
CC(C)(CSc1nncn1N)NS(=O)(=O)c1ccc(Cl)cc1	–	–	–	77.3	–
O=C(NCCCN1CCN(c2ccccc2F)CC1)Nc1ccccc1[N+](=O)[O-]	–	–	–	78	–
CCN1C/C(=C/c2ccc(OC)c(O)c2)C(=O)/C(=C/c2ccc(OC)c(O)c2)C1	–	?	+	·	–
Cc1ccc(NC2c3ncccc3C(=O)N2c2ccccc2C)cc1C (centres undefined)	91[fluorescence artefact?]	–	–	–	–
Cc1c(Nc2cc(Cl)c3nonc3c2[N+](=O)[O-])c(=O)n(-c2ccccc2)n1C	–	–	+	100.0	–
CCN(CC)C1=NC=CC(c2ccccc2)=CC1C (centres undefined)	–	–	–	–	–
SMILES	eIF4E-4G inh	Ins promoter up	Autophagy HCS	Insulin prom inh	PERK inh
Cc1ccc(C)c(S(=O)(=O)NCc2ccc(C(=O)N3CCCCCC3)cc2)c1	–	–	–	76.9	–
O=C(C1CCN(c2nnc(-n3cccc3)s2)CC1)N1CCOCC1	–	–	–	100.0	–
CCOC(=O)Cc1csc(NC(=O)CSc2nc(N)c3c(C)c(C)sc3n2)n1	–	·	–	100	–
COc1ccccc1NC(=O)/C(=C/c1cccc([N+](=O)[O-])c1)c1ccccc1	–	–	–	–	–
O=C(NC1C=CS(=O)(=O)C1)c1sc2ccccc2c1Cl (centres undefined)	–	3.9	–	–	–
O=[N+]([O-])c1cccc(COc2ncnc3cc([N+](=O)[O-])ccc23)c1	–	–	·	·	–
CCOCCn1c(CN2CCN(C)CC2)nc2c1c(=O)n(C)c(=O)n2C	90	–	·	·	·
CCOC(=O)c1cc(-c2ccc(F)cc2)n(CC(=O)NC(C)CC)c1C (centres undefined)	–	–	–	–	–
CCOC(=O)c1ccc(N=C2SC(C(=O)NC)CC(=O)N2Cc2ccc(F)cc2)cc1 (centres undefined)	–	–	–	–	–
CN1CC=C2C(C#N)=C(N)C(C#N)(C#N)[C@H](c3cccs3)[C@H]2C1	–	·	+	–	–
COc1ccc(NC(=S)Nc2cnc3ccccc3c2)c(OC)c1	–	–	–	–	–
